Source: PubChem BioAssay (National Center for Advancing Translational Sciences (NCATS))
D2 ag-1: activates the human D2 dopamine receptor; DiscoveRx PathHunter D2 beta-arrestin, luminescence, 90 min; 100% = 57 uM dopamine signal; activation, % (concentration not given with the values); 360,000 tested, 0.084% active; AID 624465; in the data active = activation above about 40%; inconclusive = between about 15% and that limit
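Agonist mode: compounds alone added to overnight-plated D2 PathHunter cells for 90 min at 37 C, with 57 uM final dopamine (EC100) defining full response. Beta-arrestin recruitment detected by chemiluminescent reagent, read after 1 h at ambient temperature.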
D2 antag: antagonists of human D2 dopamine receptor. P14416. HEK293 TREx D2 cells, calcium flux, dopamine EC80. inhibition, % at 10 µM. 340,000 tested, 2% active. AID 485344; in the data active = inhibition above about 30%; inactive = below that, where a call was filed; note: 0% is about no effect
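HEK293 T-REx D2 cells, tet-induced, calcium dye no-wash. Cpd pintool add, 180 s kinetic, then EC80 DA, 180 s kinetic. Ca flux read.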
D2 ag-2: agonists of human D2 dopamine receptor; P14416; HEK293 T-REx D2 cells, calcium flux agonist mode; activation, % at 2 µM; 340,000 tested, 0.53% active; AID 485358;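 active = activation over 3 SD above normal in the single-dose calcium agonist read, cut at about 30% in these data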; note: 0% is about no effect
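In this primary screen, compounds producing a positive calcium signal within 180 s of addition to tetracycline-induced, force-coupled HEK293 Trex D2 cells are flagged; cells are dye-loaded with a no-wash calcium kit beforehand.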
D2 PAM-1: positive allosteric modulators of human D2 dopamine receptor; P14416; potentiation, % at 10 µM; HEK293 T-REx D2, calcium flux, EC20 dopamine potentiation; 340,000 tested, 0.34% active;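 active = potentiation over 3 SD above the plate norm, cut at about 30% in these data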; note: 0% is about no effect
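Cells plated with tetracycline inducer and held overnight at 30 C; calcium dye loaded 30–90 min at room temperature; baseline taken, compound added and read 180 s; EC20 dopamine then added and read 180 s.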
D2 PAM-2: positive allosteric modulators of human D2 dopamine receptor | DiscoveRx D2 beta-arrestin cells, luminescence, 90 min; 100% = 57 uM dopamine signal | 360,000 tested, 0.23% active | P14416 | potentiation, % (no concentration beside the values); in the data active = potentiation above about 50%; inconclusive = mostly about 30% to 49%
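PathHunter beta-arrestin assay in DiscoveRx D2 cells. Compounds were added with an EC20 of dopamine (50 nM final) for 90 min at 37 deg C. Luminescence was read 1 h after detection reagent, with 57 uM dopamine as the EC100 control.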
D3 arrestin ag: activates human D3 dopamine receptor beta-arrestin recruitment. Potency, µM (series often up to 76.9 µM), for inactives: at the highest dose activation, usual class: activators. DiscoveRx D3 beta-arrestin cells, luminescence, 90 min. 2,300 tested, 4% active. AID 720506. shares compounds with D2 ag-2;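 note: potency is the fitted concentration of half-maximal effect; 100% = dopamine control response; nearly all actives have a fitted effect of over 70% in size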
Target sequence (P35462 whole entry, looked up): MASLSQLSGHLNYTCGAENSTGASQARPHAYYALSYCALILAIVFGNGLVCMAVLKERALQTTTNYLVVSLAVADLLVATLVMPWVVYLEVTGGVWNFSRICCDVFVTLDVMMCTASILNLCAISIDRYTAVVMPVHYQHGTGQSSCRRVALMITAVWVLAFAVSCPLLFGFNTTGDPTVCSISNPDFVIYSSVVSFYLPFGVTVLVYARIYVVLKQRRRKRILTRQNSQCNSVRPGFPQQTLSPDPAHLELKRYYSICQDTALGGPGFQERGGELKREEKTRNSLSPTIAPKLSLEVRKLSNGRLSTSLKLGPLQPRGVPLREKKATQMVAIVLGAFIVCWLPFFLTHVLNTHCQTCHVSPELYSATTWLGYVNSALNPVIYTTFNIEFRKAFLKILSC
D2 ag-3: counter-screen for D3 agonists: human D2 dopamine receptor agonism. shares compounds with D2 ag-2. DiscoveRx PathHunter D2 beta-arrestin, luminescence, 90 min; response scale: percent relative to full dopamine signal. Potency, µM (top dose mostly 76.9 µM), inactives show top-dose activation, hits mostly activators. 2,300 tested, 5.9% active. AID 720507; note: potency is the fitted concentration of half-maximal effect; % of control where 0% means no effect; nearly all actives have a fitted effect of over 70% in size
Starred values were filed as active, the others as inactive; ? = inconclusive; / = no result shown. Only some compounds are listed: those with a hit (about 2.4% of all), similar ones and a draw of the others. Unless noted, calls come from the whole dose curve; as a rule, active = well fitted activation curve with a large enough effect; inconclusive = small, poorly fitted or top-dose-only effect; inactive = flat fitted curve, though single readings scatter.

SMILES	D2 ag-1	D2 antag	D2 ag-2	D2 PAM-1	D2 PAM-2	D3 arrestin ag	D2 ag-3
COc1ccc(C=NCC2OCCc3ccccc32)cc1OC (stereo not given)	-2.0	-3.5	46.5*	-23.0	-0.1	7.7%	13.0%
COc1ccc(CC(C)N2CCN(c3ccccc3)CC2)cc1OC (stereo not given)	?	66.2*	64.7*	-13.3	2.5	5.1%	?
CCOC(=O)N(C)c1c(CC)nc2c(OCc3ccc(C(F)(F)F)cc3)cccn12	4.8	/	/	/	-2.1	/	/
CCN(CC)CCOc1nnc(-c2ccc(OC)cc2)c2ccccc12	0.5	-0.5	-0.2	-9.3	-26.5	/	/
COc1ccc(CNc2nc(NCc3ccc(OC)cc3)n(C(=O)c3ccncc3)n2)cc1	-1.6	2.8	1.3	7.8	-9.7	/	/
COc1cccc(NC(=O)CN(C)C(=O)C(Sc2ccccc2)c2ccccc2)c1 (stereo not given)	-3.9	-0.4	-0.5	-12.6	-12.5	-3.8%	0.3%
COc1cccc(NC(=O)CN(C)C(=O)c2ccc3c(c2)C(=O)N(CCC(C)C)C3=O)c1	1.9	-14.2	0.0	7.6	-0.5	7.1%	3.4%
CCCN1CCN(C(=O)c2nn(-c3ccc(OC)cc3)c(=O)c3c2c2ccccc2n3C)CC1	-7.0	-9.6	-0.1	/	-8.5	/	/
Cc1ccc(-c2nnc(Nc3ccc(O)cc3)c3ccccc23)cc1S(=O)(=O)NCC1CCCO1 (stereo not given)	/	/	/	-0.7	/	/	/
Cc1cccc(CSc2nc(-c3cccc(C)c3)nc3c2Cc2c(CO)cnc(C)c2O3)c1	/	/	-0.7	-3.4	/	/	/
Cc1cc(=O)oc2cc(OCC(O)CN3CCc4ccccc4C3)ccc12 (stereo not given)	3.1	/	/	/	-32.4	-4.2%	5.4%
Fc1ccccc1N1CCN(Cc2cccnc2)CC1	?	67.7*	73.4*	-21.3	1.4	?	?
CCC(C)c1ccccc1N1CC(C(=O)N2CCN(c3ccccc3)CC2)CC1=O (stereo not given)	-1.2	/	/	/	10.4	/	/
CCOC(=O)C1=C(Cn2cnc3ccccc32)NC(=O)NC1c1cc(C)ccc1C (stereo not given)	?	-9.8	0.8	9.6	?	/	/
CCN(Cc1ccncc1)C(=O)c1ccccc1NS(=O)(=O)c1ccc(Br)cc1	-4.1	/	/	-4.0	-12.2	0.3%	1.0%
CCc1ccccc1NC(=O)CN1C(=O)c2cccnc2Oc2ccc(Cl)cc21	/	/	-1.1	-14.5	/	/	/
O=C1C2CCCN2C(=O)N1CCCN1CCN(c2cccc(Br)c2)CC1 (stereo not given)	2.7	-17.2	-0.5	18.4	-5.1	/	/
O=C(Cc1ccccc1)Nc1ncccn1	-1.2	5.5	0.9	11.9	-8.0	/	/
COc1cccc(CN2CCN(Cc3cc(OC)c(OC)c(OC)c3)CC2)c1OC	5.3	4.0	-0.4	-8.7	-11.2	-0.2%	-1.4%
O=C(COc1coc(CN2CCN(c3ccccc3)CC2)cc1=O)Nc1ccccc1	9.3	26.4	45.7*	-5.7	-31.1	11.5%	17.5%
O=C(NCCCN1CCN(c2cccc(Cl)c2)CC1)c1nc(-c2ccncc2)no1	9.4	82.5*	69.1*	-36.4	-15.2	3.9%	21.4%
COc1ccc(S(=O)(=O)NC2CCSc3ccccc32)cc1NC(C)=O (stereo not given)	-1.2	-2.3	-0.4	16.1	-3.9	/	/
Cc1nn(-c2ccc(Cl)cc2)c(N)c1C(O)(CSc1nccn1C)C(F)(F)F (stereo not given)	0.7	9.2	0.5	6.0	-4.3	/	/
Cc1ccc(S(=O)(=O)c2nnn(CC(=O)Nc3ccccc3C)c2N)cc1C	/	/	1.1	-19.7	/	/	/
Cn1c(SCC(=O)Nc2ccc3c(c2)CCC3)nnc1C1CC1	-1.9	-9.1	-0.4	-10.9	-16.2	/	/
SMILES	D2 ag-1	D2 antag	D2 ag-2	D2 PAM-1	D2 PAM-2	D3 arrestin ag	D2 ag-3
CNC[C@H](O)c1cccc(O)c1	2.2	90.9*	76.8*	-27.7	5.5	-1.0%	?
O=C(c1ccco1)N1CCN=C1SCc1c(F)cccc1Cl	-1.9	-8.0	37.2*	-10.1	-27.9	-15.4%	-1.5%
CCN1CCN(c2cc(C)c3cc(NC(=O)/C=C/c4cccc(Cl)c4)ccc3n2)CC1	/	/	-0.2	23.1	/	/	/
COc1ccc(OC)c(CN2CCN(C(=O)c3cccs3)CC2)c1	48.9*	71.0*	81.9*	-22.7	?	23.0%	?
CCN(CC)CCn1c(NCc2cc(OC)ccc2OC)nc2ccccc21	-5.7	14.3	-1.6	-34.4	-41.4	/	/
CCCN(CCC)CCNC(=O)c1cc2c(-c3ccc(Cl)cc3)nn(C)c2s1	?	37.0*	45.0*	-16.4	-3.2	12.3%	?
COC(=O)Cn1c2ccc(F)cc2c2nc(C)sc21	-3.7	-6.0	37.8*	-23.5	-7.2	7.1%	-2.2%
O=c1cc(CN2CCN(Cc3ccccc3)CC2)c2ccc(O)cc2o1	-4.9	4.3	-0.6	-18.9	-24.2	/	/
CSc1cccc(NC(=O)C2CCN(c3ncnc4c3nc3n4CCCCC3)CC2)c1	/	/	-2.3	-2.4	/	/	/
COc1cccc(OCC(O)CN2CCN(c3ccccn3)CC2)c1 (stereo not given)	?	91.5*	73.1*	-27.3	21.0	?	3.55µM*
Cc1cc(NC(=O)CCC(=O)N(c2ccc(F)cc2)C(C(=O)NC2CCCC2)c2ccc(C)o2)no1 (stereo not given)	1.0	14.3	0.6	17.9	-5.3	/	/
CCc1nc(C)cn1S(=O)(=O)c1cc(C)c(OC)cc1C	-4.7	-19.6	63.6*	-22.0	-2.5	5.0%	3.0%
Cc1cccc(NC(=O)COc2coc(CN3CCN(c4ccccc4)CC3)cc2=O)c1C	?	4.7	43.4*	-14.0	-2.8	-3.9%	23.9%
Fc1ccccc1N1CCN(CC2CCCCC2)CC1	0.6	88.8*	14.7	-17.9	-2.2	19.2%	22.8%
CC1(C)Oc2ccc(C(=O)Nc3ccccc3F)cc2N(CC(=O)N2CCOCC2)C1=O	-5.5	-11.1	-0.1	8.4	-7.7	/	/
c1ccc2c(C3CCO3)cccc2c1 (stereo not given)	-2.0	/	/	/	-5.6	-0.2%	-3.0%
CCc1ccc(S(=O)(=O)c2cn(C)c3cc(F)c(F)cc3c2=O)cc1	/	/	-0.7	-4.9	/	/	/
CCN(CC(=O)Nc1cc(Cl)ccc1C)C(=O)C1CC(=O)N(Cc2ccccc2)C1 (stereo not given)	3.2	7.5	0.1	-24.8	-13.0	/	/
COC(=O)N/N=C\c1cc2c(cc1Br)OCO2	-5.6	-3.4	-1.2	-11.4	-10.4	/	/
CC(Sc1nc(-c2ccccc2)cc(C(F)(F)F)n1)C(=O)O (stereo not given)	-2.5	3.9	-0.6	17.7	-5.2	/	/
